Laboratory results taken from the supplement of paper PMC3334620.
Whole data set: some 33,000 sequences, median “E-score (-0.5 to 0.5)” near -0.054, cut for the highest 2% near 0.39. The sample holds the highest values, similar sequences and a random draw of the others, so the mix is not that of the screen.

molecular target: Ylr278c (UniProt Q05854); assay: PBM E-score (8-mer binding enrichment) (E-score (-0.5 to 0.5)); higher = stronger / more preferred TF binding; conditions: protein concentration: 200 nM; construct: GST-DNA-binding domain
Protocol: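 Universal 'all 10-mer' protein binding microarrays (Agilent AMADID 015681) probed with GST-tagged S. cerevisiae TFs (full-length or DBD) made by in vitro transcription/translation (PURExpress), about 100-200 nM. Bound TF was detected with fluorescent anti-GST. Each ungapped 8-mer (which stands for itself and its reverse complement) is scored by the PBM enrichment score (E-score), a modified Wilcoxon-Mann-Whitney statistic from -0.5 to +0.5, computed with the Universal PBM Analysis Suite. Scale: above 0.35 generally sequence-specific binding.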

Sequence of UniProt Q05854 (Q05854 whole entry, the tested form may be a part): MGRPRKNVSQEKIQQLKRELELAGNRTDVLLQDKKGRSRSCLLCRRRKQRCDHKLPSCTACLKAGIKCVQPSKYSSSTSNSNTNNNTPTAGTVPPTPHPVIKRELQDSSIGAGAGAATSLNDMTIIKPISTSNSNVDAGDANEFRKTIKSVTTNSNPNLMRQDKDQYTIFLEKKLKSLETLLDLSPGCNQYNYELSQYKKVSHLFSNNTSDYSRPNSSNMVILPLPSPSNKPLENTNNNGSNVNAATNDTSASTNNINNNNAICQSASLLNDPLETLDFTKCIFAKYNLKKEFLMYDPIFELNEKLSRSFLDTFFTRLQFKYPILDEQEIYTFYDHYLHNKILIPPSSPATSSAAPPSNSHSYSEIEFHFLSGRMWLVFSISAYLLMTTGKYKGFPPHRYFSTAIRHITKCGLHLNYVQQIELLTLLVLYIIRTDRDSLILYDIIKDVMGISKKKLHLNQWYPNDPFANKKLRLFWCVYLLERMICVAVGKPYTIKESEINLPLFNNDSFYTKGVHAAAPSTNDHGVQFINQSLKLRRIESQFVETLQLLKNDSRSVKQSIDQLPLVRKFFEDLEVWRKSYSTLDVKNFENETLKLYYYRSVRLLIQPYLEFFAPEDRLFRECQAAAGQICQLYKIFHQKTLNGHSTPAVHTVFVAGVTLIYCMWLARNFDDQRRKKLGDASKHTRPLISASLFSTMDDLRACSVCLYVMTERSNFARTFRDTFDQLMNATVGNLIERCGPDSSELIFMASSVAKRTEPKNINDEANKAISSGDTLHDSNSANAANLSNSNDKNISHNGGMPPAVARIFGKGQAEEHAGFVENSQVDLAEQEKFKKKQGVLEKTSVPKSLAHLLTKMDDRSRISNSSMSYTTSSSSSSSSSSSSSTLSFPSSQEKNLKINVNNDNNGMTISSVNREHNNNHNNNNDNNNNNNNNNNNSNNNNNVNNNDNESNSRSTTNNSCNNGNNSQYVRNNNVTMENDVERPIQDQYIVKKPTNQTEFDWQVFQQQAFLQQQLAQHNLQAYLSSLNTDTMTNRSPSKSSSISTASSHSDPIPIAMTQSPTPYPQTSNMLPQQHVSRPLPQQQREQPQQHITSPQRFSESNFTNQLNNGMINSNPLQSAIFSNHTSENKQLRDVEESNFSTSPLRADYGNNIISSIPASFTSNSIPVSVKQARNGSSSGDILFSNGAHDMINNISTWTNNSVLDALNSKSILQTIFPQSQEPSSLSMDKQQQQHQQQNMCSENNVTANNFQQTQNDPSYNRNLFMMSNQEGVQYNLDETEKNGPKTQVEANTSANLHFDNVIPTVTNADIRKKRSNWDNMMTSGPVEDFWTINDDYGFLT

| Sequence | PBM E-score |
| --- | --- |
| ACCCTAAA | 0.099 |
| AGTCGGCG | 0.215 |
| CCTCGGAC | 0.374 |
| CGACGCGC | 0.21 |
| AACTGTGG | -0.0559 |
| ACCAGTAA | 0.00819 |
| CAGATTAC | -0.0164 |
| ATCTCAAC | -0.00641 |
| CCCATCTC | 0.0175 |
| CATATGGC | -0.0951 |
| CGGAGTTA | 0.493 |
| TCTCGAAA | -0.21 |
| ACAGCAGC | -0.191 |
| CATCTCCC | 0.216 |
| CCCAACCG | -0.0967 |
| CACACCCA | -0.107 |
| ACTGTTTC | -0.0349 |
| AAGATCTT | 0.0756 |
| AGCCAGCC | -0.18 |
| ATTCCTGG | -0.0751 |
| AACCAGGG | -0.155 |
| CATGTCCG | 0.384 |
| ATGGCTGA | -0.344 |
| AAGTCGAG | -0.374 |
| GTACCAGA | -0.28 |
| GGAGAAAC | 0.309 |

| Sequence | PBM E-score |
| --- | --- |
| GGTCCGAA | 0.439 |
| GCAGTTCC | 0.169 |
| GGCTAGAA | 0.0303 |
| CGTAAGGC | -0.161 |
| CCGATCCG | 0.424 |
| AAGCTTGA | -0.0383 |
| GCCGGAAA | 0.428 |
| CACGCGAC | -0.0553 |
| GCCAAACC | 0.119 |
| CGGCGGAA | 0.438 |
| CAAGCCGG | 0.263 |
| AGTGCGGG | 0.258 |
| GCGTTCGA | -0.11 |
| CCGCCCCG | 0.42 |
| CTCTCGGA | 0.405 |
| ACGGACAG | 0.043 |
| GCCGAGGA | 0.197 |
| GGGCGGAC | 0.399 |
| ATTGCTCC | 0.256 |
| GCGTCGGA | 0.438 |
| ATCCGCCC | 0.291 |
| AGGGCTAA | -0.0787 |
| GAGCTGGA | 0.0426 |
| ACCTCCGG | 0.47 |
| GAACCGGC | 0.283 |
| CCTTCGAG | -0.0791 |

| Sequence | PBM E-score |
| --- | --- |
| GTATTGTA | 0.0802 |
| GACTCGGC | 0.134 |
| CGGATTCA | 0.161 |
| AGTCAGTA | 0.00611 |
| AATATGCC | -0.0168 |
| AAGCCCAG | -0.143 |
| ATCTCGGG | 0.278 |
| AACCGGAG | 0.48 |
| CTCAGGAA | -0.0459 |
| ACCGGTAA | 0.297 |
| CCGGACAC | 0.371 |
| CGCTCCGC | 0.317 |
| ACCCCGAC | 0.39 |
| CGCCCGAA | 0.111 |
| GAGGGTCC | 0.173 |
| TCAGAGCA | -0.282 |
| CGGCCACG | -0.0321 |
| AATTCCCG | 0.345 |
| CACGGAAC | 0.276 |
| CAACCCGG | 0.229 |
| ATATGATA | 0.0821 |
| CACTACGG | 0.201 |
| AACTCCTC | 0.0657 |
| GCGGGACC | 0.216 |
| GTGGCCTA | -0.135 |
| AGTGTTAT | -0.0541 |

| Sequence | PBM E-score |
| --- | --- |
| CGCCGGCC | 0.367 |
| ACCGAAGA | 0.183 |
| CAGGACCG | 0.0623 |
| AGGAAGTC | -0.156 |
| CGGAGTGA | 0.459 |
| CGACCGGC | 0.248 |
| GCATCGGC | 0.308 |
| GTCGGAAA | 0.424 |
| ACCCCGAA | 0.392 |
| CAGTGGCA | -0.225 |
| AGGAATTC | -0.0584 |
| CCTCTACA | -0.252 |
| AGTTCCGC | 0.383 |
| AGCCGGTG | 0.246 |
| CCCAATAA | -0.0977 |
| ACGGCGGC | 0.167 |
| CATCCACG | -0.153 |
| CGGACTCA | 0.384 |
| AGGAACAG | -0.279 |
| ACCTCTTA | 0.176 |
| GCCGGAAC | 0.432 |
| CAGTCTCA | -0.126 |
| TCGGAGCA | 0.455 |
| TAGTAGCA | -0.0836 |
| ATCCTGGA | -0.101 |
| CCTCGGTA | -0.0307 |

| Sequence | PBM E-score |
| --- | --- |
| GACCATGA | 0.0081 |
| CCGAGACG | 0.134 |
| GTAGAAGA | -0.177 |
| CGAACTAA | -0.0681 |
| GGGAGAAA | 0.0906 |
| CTTCTAGA | -0.215 |
| GGGAGGAC | 0.0177 |
| AAGCATAT | -0.014 |
| CATCCCCG | 0.396 |
| CCATCGGG | 0.259 |
| GTCCCAGA | -0.235 |
| AAGGAGTG | -0.179 |
| ACGTGGAT | -0.233 |
| ATGCTACG | -0.0841 |
| CTGAGCGC | -0.145 |
| AAACCCGG | 0.428 |
| ACTACAAA | -0.0603 |
| CTCCGTCC | 0.449 |
| ACCTCCGA | 0.454 |
| CTCGGAAC | 0.381 |
| CTCTTGGC | -0.239 |
| AGTGGGAT | -0.00431 |
| ACTCGGTG | 0.0389 |
| CGAGCAAC | -0.00501 |
| ACTCCGCT | 0.417 |
| ATTTCCGG | 0.475 |

| Sequence | PBM E-score |
| --- | --- |
| AATTTTCC | 0.358 |
| CCCCAGAA | 0.00338 |
| TGGAACAA | -0.206 |
| AACATGAC | -0.0624 |
| ACGCGGAT | 0.23 |
| CGCCGGAA | 0.432 |
| AGCAGCCA | -0.259 |
| TACCGGTA | 0.246 |
| GGTCTCTA | -0.21 |
| ACTGATGC | -0.0244 |
| AAGTCCCT | -0.213 |
| CAGAATCG | 0.00258 |
| ATCCGTAG | 0.134 |
| TAGGAGCA | -0.184 |
| ACCTCCTA | -0.101 |
| AATCGGAA | 0.416 |
| AGGTCCGA | 0.404 |
| CCGCTCCG | 0.444 |
| CGGAGCCC | 0.37 |
| ACTGTGGC | -0.32 |
| AGCTCGGA | 0.322 |
| CCTCCGTA | 0.37 |
| AATTCAGG | 0.127 |
| AGGAGCCG | -0.0181 |
| GATTCCGC | 0.355 |
| AGGACAAA | -0.0109 |

| Sequence | PBM E-score |
| --- | --- |
| ATGAATTA | -0.228 |
| AGTTCGGC | 0.185 |
| AGGCCGTA | 0.0868 |
| AAGGTGGG | -0.161 |
| CTCACCTC | -0.0994 |
| AGCCGGCT | 0.247 |
| CATCCGAA | 0.303 |
| ACGGCCGA | 0.246 |
| AGCGGAGG | 0.302 |
| ATCTCGGA | 0.406 |
| GGGGTCAC | -0.0137 |
| AACCGCAG | -0.0582 |
| ATTGTCCA | -0.113 |
| ACTAGCTC | -0.157 |
| CGGAGTTC | 0.494 |
| GTGCAACA | -0.184 |
| AACGCGGC | 0.183 |
| AAGCGAAG | -0.0624 |
| AAAATCCG | 0.451 |
| ATACGGTG | 0.0149 |
| ATGGAGTG | -0.0888 |
| ACACTGCC | 0.154 |
| AAACACCG | 0.39 |
| GCAGTCGA | -0.0263 |
| GAGGAGTA | 0.0495 |
| GACCCCGC | 0.247 |

| Sequence | PBM E-score |
| --- | --- |
| AACTCCGT | 0.486 |
| CATCAAGC | -0.0328 |
| ATACGCTC | 0.00427 |
| GGGCCGGA | 0.418 |
| CGGAGGAA | 0.436 |
| CCGGGGCA | 0.293 |
| GCTCCGCC | 0.382 |
| TCTCCTCA | -0.147 |
| CAGTCGAA | -0.212 |
| CTTTCGGC | 0.239 |
| CATCGGAA | 0.396 |
| CGCCGAAC | 0.315 |
| CTGTCCGA | 0.335 |
| ACTCCGGA | 0.494 |
| GTCCCCGA | 0.217 |
| GCCGGCCC | 0.248 |
| ATCCGCAC | 0.299 |
| ACCGGAGC | 0.448 |
| AGTCCGTG | 0.343 |
| CCCTTTAA | -0.0852 |
| CTCCCGGC | 0.356 |
| GCCCGGAA | 0.423 |
| CATCCGGG | 0.3 |
| GCAGGAGC | -0.194 |
| CTTAGTCA | -0.184 |
| GCTCGGGA | 0.174 |

| Sequence | PBM E-score |
| --- | --- |
| CAATCCGC | 0.197 |
| TGGAGCCA | -0.194 |
| CATCGGAC | 0.424 |
| CATGCTCA | -0.115 |
| AGAAGCCG | 0.241 |
| CGGACAAC | 0.389 |
| GGTTCGTA | -0.0544 |
| ACTCCGCA | 0.452 |
| CCCAGTCA | -0.242 |
| AGTGGGAG | -0.221 |
| ACCAAGAT | -0.0275 |
| CCTCCGAC | 0.405 |
| ACCGGAGA | 0.475 |
| AGATCCGC | 0.37 |
| AATTCGGG | 0.215 |
| TATTCGGA | 0.408 |
| CGGACAAG | 0.383 |
| GCAACACC | 0.113 |
| CTCCCAGC | -0.0468 |
